# Test results from publication PMC7862700, “An all-to-all approach to the identification of sequence-specific readers for epigenetic DNA modifications on cytosine”.
# Tests used:
# Experiment in all cases: DAPPL (digital affinity profiling via proximity ligation, sequencing); 10 mM Tris-HCl pH 7.5, 50 mM NaCl, 1 mM DTT, 4% glycerol, room temperature, 30 min; GST-TFs on glutathione beads, 16-mer random dsDNA library, 0.1% formaldehyde crosslink after washing; high values mean tight binding
# FLI1 = target: T1, FLI1 (Homo sapiens, UniProt Q01543 1-452); conditions: protein: recombinant; tags: N-terminal GST; dsDNA, one strand shown
# T1 sequence: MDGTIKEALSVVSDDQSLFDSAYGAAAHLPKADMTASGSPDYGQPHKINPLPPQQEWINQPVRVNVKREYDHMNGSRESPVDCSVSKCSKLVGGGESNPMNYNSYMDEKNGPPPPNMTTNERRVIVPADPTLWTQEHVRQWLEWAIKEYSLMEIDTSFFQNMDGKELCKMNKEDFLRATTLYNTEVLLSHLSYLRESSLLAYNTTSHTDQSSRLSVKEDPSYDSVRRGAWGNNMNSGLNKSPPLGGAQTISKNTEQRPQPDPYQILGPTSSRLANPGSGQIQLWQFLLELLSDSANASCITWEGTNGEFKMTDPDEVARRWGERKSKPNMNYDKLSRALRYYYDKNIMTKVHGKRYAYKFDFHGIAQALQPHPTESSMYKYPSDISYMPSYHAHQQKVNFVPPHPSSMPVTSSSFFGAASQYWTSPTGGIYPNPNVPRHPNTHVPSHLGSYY
# How it was run: (§1)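 Pools of DNA-barcoded human transcription factors, expressed in yeast as GST fusions on glutathione beads and combined with a tag-only sample, were incubated with 200 nmole of a 16-mer random double-stranded DNA library. Incubation took 30 min at room temperature in Tris/NaCl/DTT/glycerol buffer and was followed by washing, 0.1% formaldehyde crosslinking, proximity ligation (BsaI/T4 ligase, 1 h, 37 °C), PCR amplification and sequencing on an Illumina NextSeq500. Binding signal is the ratio of a hexamer's read frequency for a factor to its frequency for the tag-only sample.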
# ELK1 = target: T2, ELK1 (Homo sapiens, UniProt P19419 1-428); conditions: protein: recombinant; tags: N-terminal GST; dsDNA, one strand shown
# T2 sequence: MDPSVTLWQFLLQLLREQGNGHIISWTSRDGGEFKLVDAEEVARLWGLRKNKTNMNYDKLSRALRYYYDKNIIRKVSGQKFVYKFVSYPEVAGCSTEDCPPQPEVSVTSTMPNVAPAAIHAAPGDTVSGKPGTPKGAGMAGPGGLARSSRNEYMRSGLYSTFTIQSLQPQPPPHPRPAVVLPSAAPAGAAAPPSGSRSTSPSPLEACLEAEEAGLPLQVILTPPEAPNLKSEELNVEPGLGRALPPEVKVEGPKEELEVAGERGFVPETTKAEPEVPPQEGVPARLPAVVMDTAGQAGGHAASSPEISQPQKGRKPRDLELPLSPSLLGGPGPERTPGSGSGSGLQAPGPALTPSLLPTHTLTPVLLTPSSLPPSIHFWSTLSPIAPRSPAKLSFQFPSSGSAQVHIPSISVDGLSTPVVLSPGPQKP
# How it was run: as §1
# GABPA = target: T3, GABPA (Homo sapiens, UniProt Q06546 1-454); conditions: protein: recombinant; tags: N-terminal GST; dsDNA, one strand shown
# T3 sequence: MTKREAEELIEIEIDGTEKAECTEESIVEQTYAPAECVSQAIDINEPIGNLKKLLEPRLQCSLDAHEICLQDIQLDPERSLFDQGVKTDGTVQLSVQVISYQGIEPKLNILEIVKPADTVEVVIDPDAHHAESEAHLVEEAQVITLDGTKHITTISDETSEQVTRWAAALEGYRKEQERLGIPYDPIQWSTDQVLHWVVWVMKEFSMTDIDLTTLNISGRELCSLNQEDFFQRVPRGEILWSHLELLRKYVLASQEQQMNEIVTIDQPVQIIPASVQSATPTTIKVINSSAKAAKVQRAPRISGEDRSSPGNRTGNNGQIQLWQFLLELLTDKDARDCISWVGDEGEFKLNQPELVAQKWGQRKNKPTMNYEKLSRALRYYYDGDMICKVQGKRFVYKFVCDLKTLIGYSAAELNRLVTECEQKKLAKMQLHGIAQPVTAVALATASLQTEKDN
# How it was run: as §1
# ERG = target: T4, ERG (Homo sapiens, UniProt P11308 1-479); conditions: protein: recombinant; tags: N-terminal GST; dsDNA, one strand shown
# T4 sequence: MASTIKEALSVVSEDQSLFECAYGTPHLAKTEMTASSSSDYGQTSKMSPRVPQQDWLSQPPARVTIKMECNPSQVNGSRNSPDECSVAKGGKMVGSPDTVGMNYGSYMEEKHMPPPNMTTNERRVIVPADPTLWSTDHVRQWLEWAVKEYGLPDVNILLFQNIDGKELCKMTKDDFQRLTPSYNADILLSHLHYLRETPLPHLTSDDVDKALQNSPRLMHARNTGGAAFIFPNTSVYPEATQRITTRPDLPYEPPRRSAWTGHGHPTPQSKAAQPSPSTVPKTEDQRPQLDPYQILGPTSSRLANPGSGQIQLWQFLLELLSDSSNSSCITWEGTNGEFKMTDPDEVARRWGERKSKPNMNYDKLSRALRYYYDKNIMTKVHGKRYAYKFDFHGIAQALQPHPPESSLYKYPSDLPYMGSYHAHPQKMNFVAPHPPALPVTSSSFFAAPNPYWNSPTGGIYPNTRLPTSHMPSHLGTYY
# How it was run: as §1
# ELF1 = ELF1 (Homo sapiens, UniProt P32519 1-619); conditions: protein: recombinant; tags: N-terminal GST; dsDNA, one strand shown
# How it was run: as §1
# EHF = target: T5, EHF (Homo sapiens, UniProt Q9NZC4 1-300); conditions: protein: recombinant; tags: N-terminal GST; dsDNA, one strand shown
# T5 sequence: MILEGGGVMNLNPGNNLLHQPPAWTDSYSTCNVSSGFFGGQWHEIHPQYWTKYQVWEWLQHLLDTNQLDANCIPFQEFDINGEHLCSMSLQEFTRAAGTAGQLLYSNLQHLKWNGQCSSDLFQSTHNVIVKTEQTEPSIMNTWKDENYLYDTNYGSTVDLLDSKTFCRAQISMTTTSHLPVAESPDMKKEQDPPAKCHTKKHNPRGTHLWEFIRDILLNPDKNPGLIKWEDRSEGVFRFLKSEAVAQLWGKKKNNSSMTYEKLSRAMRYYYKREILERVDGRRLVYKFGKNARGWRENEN
# How it was run: as §1
# SPI1 = SPI1 (Homo sapiens, UniProt P17947 1-270); conditions: protein: recombinant; tags: N-terminal GST; dsDNA, one strand shown
# How it was run: as §1
# SPIB = SPIB (Homo sapiens, UniProt Q01892 1-262); conditions: protein: recombinant; tags: N-terminal GST; dsDNA, one strand shown
# How it was run: as §1
# ELK3 = target: T6, ELK3 (Homo sapiens, UniProt P41970 1-407); conditions: protein: recombinant; tags: N-terminal GST; dsDNA, one strand shown
# T6 sequence: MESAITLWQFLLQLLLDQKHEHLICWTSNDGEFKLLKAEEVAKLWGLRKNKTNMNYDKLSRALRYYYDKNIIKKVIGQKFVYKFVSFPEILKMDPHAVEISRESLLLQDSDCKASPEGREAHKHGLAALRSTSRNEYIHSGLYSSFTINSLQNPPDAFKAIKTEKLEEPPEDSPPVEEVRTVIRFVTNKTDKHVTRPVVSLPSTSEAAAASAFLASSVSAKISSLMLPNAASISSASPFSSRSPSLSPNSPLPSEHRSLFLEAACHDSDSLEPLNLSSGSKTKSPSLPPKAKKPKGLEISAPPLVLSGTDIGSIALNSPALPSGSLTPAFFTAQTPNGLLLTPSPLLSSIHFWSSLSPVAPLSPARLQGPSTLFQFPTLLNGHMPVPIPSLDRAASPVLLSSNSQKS
# How it was run: as §1
# FEV = target: T7, FEV (Homo sapiens, UniProt Q99581 1-238); conditions: protein: recombinant; tags: N-terminal GST; dsDNA, one strand shown
# T7 sequence: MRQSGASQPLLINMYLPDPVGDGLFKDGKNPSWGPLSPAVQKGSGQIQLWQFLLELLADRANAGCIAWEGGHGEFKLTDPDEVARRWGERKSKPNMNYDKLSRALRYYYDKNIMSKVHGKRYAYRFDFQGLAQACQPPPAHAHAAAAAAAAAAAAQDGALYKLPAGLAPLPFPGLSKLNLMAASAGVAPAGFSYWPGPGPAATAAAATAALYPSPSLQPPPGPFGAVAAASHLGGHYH
# How it was run: as §1
# ETV5 = ETV5 (Homo sapiens, UniProt P41161 1-510); conditions: protein: recombinant; tags: N-terminal GST; dsDNA, one strand shown
# How it was run: as §1
# HSF1 = HSF1 (Homo sapiens, UniProt Q00613 1-529); conditions: protein: recombinant; tags: N-terminal GST; chain copies: 3; dsDNA, one strand shown
# How it was run: as §1
# SPIC = target: T8, SPIC (Homo sapiens, UniProt Q8N5J4 1-248); conditions: protein: recombinant; tags: N-terminal GST; dsDNA, one strand shown
# T8 sequence: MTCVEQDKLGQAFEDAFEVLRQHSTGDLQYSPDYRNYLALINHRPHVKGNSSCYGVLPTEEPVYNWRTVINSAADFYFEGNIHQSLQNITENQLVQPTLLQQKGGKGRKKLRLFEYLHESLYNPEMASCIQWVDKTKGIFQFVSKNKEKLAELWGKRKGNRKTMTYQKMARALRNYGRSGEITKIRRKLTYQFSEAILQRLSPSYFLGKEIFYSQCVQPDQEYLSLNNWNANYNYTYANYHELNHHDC
# How it was run: as §1
# ELF4 = ELF4 (Homo sapiens, UniProt Q99607 1-663); conditions: protein: recombinant; tags: N-terminal GST; dsDNA, one strand shown
# How it was run: as §1
# ELK4 = target: T9, ELK4 (Homo sapiens, UniProt P28324-2 1-405); conditions: protein: recombinant; tags: N-terminal GST; dsDNA, one strand shown
# T9 sequence: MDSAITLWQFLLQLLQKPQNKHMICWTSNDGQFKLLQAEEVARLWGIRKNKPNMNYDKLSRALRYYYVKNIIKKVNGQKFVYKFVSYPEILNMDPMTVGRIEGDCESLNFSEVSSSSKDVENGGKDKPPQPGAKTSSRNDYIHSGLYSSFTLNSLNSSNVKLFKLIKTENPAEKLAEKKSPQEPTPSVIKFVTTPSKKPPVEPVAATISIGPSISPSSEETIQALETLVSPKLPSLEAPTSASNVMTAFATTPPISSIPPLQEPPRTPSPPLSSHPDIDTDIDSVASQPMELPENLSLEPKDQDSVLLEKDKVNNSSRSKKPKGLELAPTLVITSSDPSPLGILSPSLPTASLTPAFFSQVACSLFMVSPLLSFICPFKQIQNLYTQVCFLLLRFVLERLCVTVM
# How it was run: as §1
# ETV2 = target: T10, ETV2 (Homo sapiens, UniProt O00321 1-342); conditions: protein: recombinant; tags: N-terminal GST; dsDNA, one strand shown
# T10 sequence: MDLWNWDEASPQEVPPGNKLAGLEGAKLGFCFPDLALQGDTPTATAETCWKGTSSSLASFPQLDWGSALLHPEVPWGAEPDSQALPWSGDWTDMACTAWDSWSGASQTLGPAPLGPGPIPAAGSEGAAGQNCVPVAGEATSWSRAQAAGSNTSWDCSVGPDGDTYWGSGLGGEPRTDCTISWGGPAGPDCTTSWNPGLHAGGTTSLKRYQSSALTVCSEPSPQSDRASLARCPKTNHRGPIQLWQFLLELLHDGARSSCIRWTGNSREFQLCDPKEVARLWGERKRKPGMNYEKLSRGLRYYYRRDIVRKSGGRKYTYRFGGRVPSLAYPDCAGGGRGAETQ
# How it was run: as §1
# ELF3 = target: T11, ELF3 (Homo sapiens, UniProt P78545 1-371); conditions: protein: recombinant; tags: N-terminal GST; dsDNA, one strand shown
# T11 sequence: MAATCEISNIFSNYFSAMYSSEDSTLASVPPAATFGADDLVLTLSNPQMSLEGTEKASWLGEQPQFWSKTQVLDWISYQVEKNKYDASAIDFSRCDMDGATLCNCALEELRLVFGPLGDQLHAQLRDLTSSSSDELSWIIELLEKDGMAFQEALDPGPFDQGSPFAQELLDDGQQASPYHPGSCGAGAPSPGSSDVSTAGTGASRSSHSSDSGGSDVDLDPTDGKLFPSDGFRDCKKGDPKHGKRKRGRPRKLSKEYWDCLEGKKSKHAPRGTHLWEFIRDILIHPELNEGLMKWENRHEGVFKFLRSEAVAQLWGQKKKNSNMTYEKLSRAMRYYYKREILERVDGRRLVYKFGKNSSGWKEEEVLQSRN
# How it was run: as §1
# CRX = CRX (Homo sapiens, UniProt O43186 1-299); conditions: protein: recombinant; tags: N-terminal GST; dsDNA, one strand shown
# How it was run: as §1
# ETV1 = ETV1 (Homo sapiens, UniProt P50549 1-477); conditions: protein: recombinant; tags: N-terminal GST; dsDNA, one strand shown
# How it was run: as §1
# ELF4, sequence (Q99607 whole entry): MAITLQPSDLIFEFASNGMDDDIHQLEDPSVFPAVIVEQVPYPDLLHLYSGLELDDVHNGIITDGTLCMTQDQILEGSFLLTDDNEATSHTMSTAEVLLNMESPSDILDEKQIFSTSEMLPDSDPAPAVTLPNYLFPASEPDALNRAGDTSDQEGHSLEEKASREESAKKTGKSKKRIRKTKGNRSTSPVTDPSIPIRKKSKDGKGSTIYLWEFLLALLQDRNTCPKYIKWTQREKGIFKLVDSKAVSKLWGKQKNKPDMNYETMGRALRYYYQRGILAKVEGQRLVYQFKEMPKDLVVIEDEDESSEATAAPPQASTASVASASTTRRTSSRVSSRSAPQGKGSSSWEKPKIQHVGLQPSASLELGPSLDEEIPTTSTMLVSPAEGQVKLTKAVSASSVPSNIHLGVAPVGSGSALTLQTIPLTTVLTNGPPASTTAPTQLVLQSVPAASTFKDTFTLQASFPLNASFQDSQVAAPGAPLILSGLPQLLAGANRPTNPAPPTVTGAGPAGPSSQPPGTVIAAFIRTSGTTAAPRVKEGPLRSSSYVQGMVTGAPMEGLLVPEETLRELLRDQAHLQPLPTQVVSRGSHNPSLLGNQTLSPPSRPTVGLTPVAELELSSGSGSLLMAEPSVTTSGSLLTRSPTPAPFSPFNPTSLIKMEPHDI
# ETV5, sequence (P41161 whole entry): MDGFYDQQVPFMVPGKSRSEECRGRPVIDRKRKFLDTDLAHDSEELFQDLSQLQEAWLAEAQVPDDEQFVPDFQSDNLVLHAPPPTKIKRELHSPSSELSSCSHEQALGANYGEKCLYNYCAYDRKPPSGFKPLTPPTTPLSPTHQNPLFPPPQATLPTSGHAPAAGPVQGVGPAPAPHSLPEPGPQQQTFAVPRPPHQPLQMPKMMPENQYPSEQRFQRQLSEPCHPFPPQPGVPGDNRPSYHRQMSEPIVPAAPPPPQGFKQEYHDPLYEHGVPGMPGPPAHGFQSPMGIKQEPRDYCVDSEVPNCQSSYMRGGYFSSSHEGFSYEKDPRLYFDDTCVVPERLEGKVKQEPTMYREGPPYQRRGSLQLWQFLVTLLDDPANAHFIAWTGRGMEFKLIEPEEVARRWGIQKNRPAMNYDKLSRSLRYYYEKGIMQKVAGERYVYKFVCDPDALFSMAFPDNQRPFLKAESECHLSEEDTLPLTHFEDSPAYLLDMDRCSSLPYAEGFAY
# ELF1, sequence (P32519 whole entry): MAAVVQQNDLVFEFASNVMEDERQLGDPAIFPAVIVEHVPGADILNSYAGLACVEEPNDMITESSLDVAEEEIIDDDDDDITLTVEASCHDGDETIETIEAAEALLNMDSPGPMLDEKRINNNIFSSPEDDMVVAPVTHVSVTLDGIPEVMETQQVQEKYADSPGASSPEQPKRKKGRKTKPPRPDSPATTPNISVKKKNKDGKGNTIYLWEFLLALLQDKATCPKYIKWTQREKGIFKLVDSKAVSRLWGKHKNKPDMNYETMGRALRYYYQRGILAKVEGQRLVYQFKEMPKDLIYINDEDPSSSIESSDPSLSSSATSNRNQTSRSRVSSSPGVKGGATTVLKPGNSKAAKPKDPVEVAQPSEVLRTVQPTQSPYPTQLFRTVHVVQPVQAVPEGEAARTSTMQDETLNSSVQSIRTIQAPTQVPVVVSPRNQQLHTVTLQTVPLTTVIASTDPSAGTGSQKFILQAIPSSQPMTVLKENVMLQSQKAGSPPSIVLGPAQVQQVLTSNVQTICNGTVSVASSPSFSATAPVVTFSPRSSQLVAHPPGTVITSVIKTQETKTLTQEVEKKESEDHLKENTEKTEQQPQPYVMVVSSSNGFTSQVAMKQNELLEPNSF
# CRX, sequence (O43186 whole entry): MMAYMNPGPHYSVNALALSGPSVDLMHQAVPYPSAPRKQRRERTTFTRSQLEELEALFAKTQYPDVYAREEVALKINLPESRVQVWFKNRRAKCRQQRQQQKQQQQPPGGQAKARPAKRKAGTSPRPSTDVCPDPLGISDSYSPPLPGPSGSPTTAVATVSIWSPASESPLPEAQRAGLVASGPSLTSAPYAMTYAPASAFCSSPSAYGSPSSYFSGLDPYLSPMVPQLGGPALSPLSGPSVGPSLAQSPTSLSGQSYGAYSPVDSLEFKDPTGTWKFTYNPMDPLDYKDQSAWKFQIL
# SPIB, sequence (Q01892 whole entry): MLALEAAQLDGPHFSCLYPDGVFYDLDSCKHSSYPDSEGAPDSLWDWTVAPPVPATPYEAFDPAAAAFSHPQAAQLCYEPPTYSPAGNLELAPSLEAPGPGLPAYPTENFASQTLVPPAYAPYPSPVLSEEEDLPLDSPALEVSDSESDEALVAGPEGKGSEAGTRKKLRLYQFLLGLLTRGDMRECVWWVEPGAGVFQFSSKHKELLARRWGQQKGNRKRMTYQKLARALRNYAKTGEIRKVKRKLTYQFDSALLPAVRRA
# ETV1, sequence (P50549 whole entry): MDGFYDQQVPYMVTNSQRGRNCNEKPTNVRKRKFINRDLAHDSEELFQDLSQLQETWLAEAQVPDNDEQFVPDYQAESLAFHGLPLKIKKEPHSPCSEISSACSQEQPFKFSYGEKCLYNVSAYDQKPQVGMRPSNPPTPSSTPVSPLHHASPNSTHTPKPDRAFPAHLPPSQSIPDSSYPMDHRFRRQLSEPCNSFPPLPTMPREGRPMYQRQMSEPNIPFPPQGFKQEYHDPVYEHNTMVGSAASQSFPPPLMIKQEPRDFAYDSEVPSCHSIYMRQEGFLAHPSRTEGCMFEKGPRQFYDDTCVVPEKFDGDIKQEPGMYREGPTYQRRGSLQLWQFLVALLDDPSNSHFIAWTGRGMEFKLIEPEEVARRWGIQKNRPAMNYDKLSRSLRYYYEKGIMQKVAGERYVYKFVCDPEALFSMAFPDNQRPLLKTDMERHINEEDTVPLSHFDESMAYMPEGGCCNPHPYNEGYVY
# HSF1, sequence (Q00613 whole entry): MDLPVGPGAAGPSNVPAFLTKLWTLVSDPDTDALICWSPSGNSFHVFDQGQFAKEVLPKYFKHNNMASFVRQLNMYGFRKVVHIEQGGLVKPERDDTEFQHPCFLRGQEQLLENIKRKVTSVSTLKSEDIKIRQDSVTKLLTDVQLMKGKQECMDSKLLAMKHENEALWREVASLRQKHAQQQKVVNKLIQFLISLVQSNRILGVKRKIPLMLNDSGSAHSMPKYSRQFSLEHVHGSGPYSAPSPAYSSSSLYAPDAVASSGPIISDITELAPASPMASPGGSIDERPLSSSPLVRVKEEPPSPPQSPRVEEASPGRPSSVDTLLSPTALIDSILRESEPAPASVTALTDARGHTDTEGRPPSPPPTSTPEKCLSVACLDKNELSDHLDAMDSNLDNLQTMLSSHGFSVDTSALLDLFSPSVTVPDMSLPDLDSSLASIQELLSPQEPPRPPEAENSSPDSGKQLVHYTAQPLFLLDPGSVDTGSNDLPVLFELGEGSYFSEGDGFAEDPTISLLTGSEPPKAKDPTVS
sequence,measurement,setting,value
TGAATA,binding signal,FLI1,"1.05 fold enrichment (6-mer frequency, TF over GST control)"
same,binding signal,ELK1,"1.11 fold enrichment (6-mer frequency, TF over GST control)"
same,binding signal,GABPA,"1.2 fold enrichment (6-mer frequency, TF over GST control)"
same,binding signal,ERG,"1.08 fold enrichment (6-mer frequency, TF over GST control)"
same,binding signal,ELF1,"1.1 fold enrichment (6-mer frequency, TF over GST control)"
same,binding signal,EHF,"1.12 fold enrichment (6-mer frequency, TF over GST control)"
same,binding signal,SPI1,"1.08 fold enrichment (6-mer frequency, TF over GST control)"
same,binding signal,SPIB,"1.05 fold enrichment (6-mer frequency, TF over GST control)"
same,binding signal,ELK3,"1.06 fold enrichment (6-mer frequency, TF over GST control)"
same,binding signal,FEV,"1.06 fold enrichment (6-mer frequency, TF over GST control)"
same,binding signal,ETV5,"1.13 fold enrichment (6-mer frequency, TF over GST control)"
same,binding signal,HSF1,"1.24 fold enrichment (6-mer frequency, TF over GST control)"
same,binding signal,SPIC,"1.22 fold enrichment (6-mer frequency, TF over GST control)"
same,binding signal,ELF4,"1.13 fold enrichment (6-mer frequency, TF over GST control)"
same,binding signal,ELK4,"1.12 fold enrichment (6-mer frequency, TF over GST control)"
same,binding signal,ETV2,"1 fold enrichment (6-mer frequency, TF over GST control)"
same,binding signal,ELF3,"1.08 fold enrichment (6-mer frequency, TF over GST control)"
same,binding signal,CRX,"1.16 fold enrichment (6-mer frequency, TF over GST control)"
same,binding signal,ETV1,"1.15 fold enrichment (6-mer frequency, TF over GST control)"
